Bioassay records from PubChem BioAssay.
This is a sample that favours compounds with a hit; in the whole collection about 1.2% have one here.
S1P2 ag: S1P2 (human) receptor agonism. S1P2-expressing cell line, agonist reporter read-out. 97,000 compounds, 0.46% hits. O95136. activation, % at 4.5 µM. AID 729; in the data active means activation above about 16%;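 further: 0% = vehicle low control and 100% = maximal reference agonist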
Target sequence (O95136 whole entry, looked up): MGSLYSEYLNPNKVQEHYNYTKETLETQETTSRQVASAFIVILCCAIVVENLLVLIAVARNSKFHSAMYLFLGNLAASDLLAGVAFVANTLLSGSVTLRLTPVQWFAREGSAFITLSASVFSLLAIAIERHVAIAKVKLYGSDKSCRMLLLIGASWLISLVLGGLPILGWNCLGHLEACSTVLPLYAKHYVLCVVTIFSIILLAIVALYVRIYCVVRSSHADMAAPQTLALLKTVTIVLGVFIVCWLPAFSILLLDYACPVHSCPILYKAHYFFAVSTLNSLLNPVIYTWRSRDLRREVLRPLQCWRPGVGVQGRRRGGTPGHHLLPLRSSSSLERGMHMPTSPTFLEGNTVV
GALR2 ag: agonists of human galanin receptor 2 (GALR2) | O43603 | GALR2-expressing cells, agonist activation read-out | activation, % (concentration not given with the values) | 140,000 compounds, 0.48% hits; in the data active means activation above about 5%, passing the limit was not always enough;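 further: 0% = vehicle buffer wells and 100% = reference agonist at full effect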
S1P2 blocker: blocks the human S1P2 receptor | 97,000 compounds, 0.21% hits | cell-based S1P2 antagonist assay, inhibition at 5 uM | O95136 | inhibition, % at 5 µM; in the data active means inhibition above about 45%;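 further: CRE beta-lactamase reporter cells expressing human S1P2 stimulated with S1P; 0% = agonist at EC80 alone and 100% = agonist plus reference antagonist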
GALR2 blocker: blocks the human galanin receptor 2; inhibition, % at 4 µM; O43603; GALR2-expressing cells, antagonist mode; 140,000 compounds, 0.39% hits;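 further: cells stimulated with galanin 1-16 at roughly its EC80; 0% = agonist challenge control and 100% = basal control without agonist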
GALR2 agon conf: confirmation of human galanin receptor 2 (GALR2) agonists; activation, % at 5.6 µM; 460 compounds, 10% hits; GALR2-expressing cells, agonist activation; shares compounds with GALR2 ag; AID 864; in the data active means activation above about 8.4%;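 further: 0% = buffer-only vehicle wells and 100% = full reference agonist response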
BLA act counter: counter-screen for GALR2 agonists: beta-lactamase reporter activators | activation, % at 5.6 µM | AID 865 | shares compounds with GALR2 ag | 460 compounds, 10% hits | CHO NFAT-bla reporter, beta-lactamase FRET activation;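 active means activation above the screen-wide mean activation plus 3 SD, cut at about 8% in these data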;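 further: 0% = DMSO with PBS wells and 100% = thapsigargin positive control wells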
GALR2 blk conf: confirmation of human galanin receptor 2 (GALR2) antagonists | shares compounds with GALR2 blocker | GALR2-expressing cells, antagonist mode, inhibition | inhibition, % at 4 µM | 480 compounds, 60% hits;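 further: cells stimulated with galanin at about its EC80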
BLA inhib ctr: beta-lactamase inhibition, GALR2 counterscreen; shares compounds with GALR2 blocker; CHO NFAT-BLA reporter, beta-lactamase FRET, thapsigargin-stimulated; inhibition, % at 4.2 µM; 480 compounds, 36% hits;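 active means inhibition above the mean inhibition across tested compounds plus 3 SD, cut at about 27% in these data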;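 further: 0% = 500 nM thapsigargin stimulated wells and 100% = unstimulated BSA only wells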
Active calls of the source: *; . = no result given; ! = not active in a repeat. Unless noted, no stated cut-off is given here; in the data, active means inhibition above about 27%; inactive means the rest.

SMILES | S1P2 ag | GALR2 ag | S1P2 blocker | GALR2 blocker | others
COCCNP(=O)(c1ccccc1)c1nc2ccccc2s1 (stereo not given) | 1 | 12* | 23 | -7 | GALR2 agon conf=-1;BLA act counter=0
CCCCCc1nc2c(c(=O)c3ccccc3n2C)c(=O)n1C1CCCCCC1 | . | 7.3* | . | -2
CCC(C)NC(=O)c1c(N)n(CC2CCCO2)c2nc3ccccc3nc12 (stereo not given) | . | 3 | . | 4
CN(CC1COc2ccccc2O1)c1nc(-c2cccnc2)nc2ccccc12 (stereo not given) | -3 | 2 | 10 | -3
COc1cc2c3cc1Oc1cc(ccc1O)C[C@@H]1c4c(cc(OC)c(O)c4Oc4ccc(cc4)C[C@H]3N(C)CC2)CCN1C | . | 9.6* | . | -1 | GALR2 agon conf=12*;BLA act counter=1
O=C(Nc1cccc2ccccc12)c1nn(C23CC4CC(CC(C4)C2)C3)cc1Br | -6 | 0 | 3 | -11
Cc1cccc(N2CCc3c2nc2ccccc2c3N)c1 | -7 | -3 | 24 | 31*! | GALR2 blk conf=36*;BLA inhib ctr=11
CCCCCc1nc2ccccc2c(=O)n1-c1ccccc1[N+](=O)[O-] | . | -1 | . | -15
Cc1c2ccncc2c(C)c2c1[nH]c1ccccc12 | . | 12* | . | 1 | GALR2 agon conf=13*;BLA act counter=4
CC(C)n1c(=O)c(C=Nc2cccc([N+](=O)[O-])c2)c(O)n(CCc2ccccc2)c1=O | . | -1 | . | -9
CC(C)CCNC(=O)c1c(N)n(CC2CCCO2)c2nc3ccccc3nc12 (stereo not given) | 40* | 32* | -62 | -11
C[N+](C)(C)Cc1ccccc1 | . | -1 | . | 7
Nc1c(C(=O)NCCc2ccccc2)c2nc3ccccc3nc2n1CCN1CCOCC1 | 31* | 25* | -28 | -12
CCCCCCn1c(O)c(C=NC2CCN(Cc3ccccc3)CC2)c(=O)[nH]c1=O | 5 | -1 | -54 | -8
O=c1cc(C(F)(F)F)c2cc3c4c(c2o1)CCCN4CCC3 | -4 | 9 | 36 | 36* | GALR2 agon conf=2;BLA act counter=-1;GALR2 blk conf=32*;BLA inhib ctr=44*
N=C(N)c1c(O)n(C2CCCCC2)c(=O)n(C2CCCCC2)c1=O | -8 | 1 | -15 | 11
CCC(C)NC(=O)c1c(N)n(CCCOC)c2nc3ccccc3nc12 (stereo not given) | 25* | 16* | -69 | -9
CCCCn1c(N)c(C(=O)NCCN2CCOCC2)c2nc3ccccc3nc21 | 2 | 3 | -17 | -4
CCOP(=O)(OCC)C(NC(=O)CN1C(=O)c2ccccc2S1(=O)=O)C(Cl)(Cl)Cl (stereo not given) | . | -2 | . | -1
Cn1cccc1/C=C1/C(=O)NC(=O)N(Cc2ccccc2)C1=O | . | 0 | . | 29* | GALR2 blk conf=36*;BLA inhib ctr=66*
CC(NC1CCCCC1)C(O)C12CC3CC(CC(C3)C1)C2 (stereo not given) | -4 | 19* | -11 | 6 | GALR2 agon conf=0;BLA act counter=-2
COc1ccc(C[C@@H]2c3cc(O)c(OC)cc3CCN2C)cc1O | . | -1 | . | 2
C[C@@]1(CO)[C@H](O)CC[C@@]2(C)[C@H]1CC[C@H]1C[C@@H]3C[C@@]12CC[C@]3(O)CO | . | 0 | . | -6
COc1ccc2nc(/N=C/c3c(O)n(-c4cccc(Cl)c4)c(=O)[nH]c3=O)sc2c1 | -7 | -3 | 1 | -2
COc1ccc(CCNC(=O)c2c(N)n(CCN3CCOCC3)c3nc4ccccc4nc23)cc1 | 27* | 7 | -24 | -6
SMILES | S1P2 ag | GALR2 ag | S1P2 blocker | GALR2 blocker | others
CCC(C)NC(=O)c1c(N)n(Cc2ccc3c(c2)OCO3)c2nc3ccccc3nc12 (stereo not given) | 140* | 84* | -169 | -12
C=CCNC(=O)c1c(N)n(Cc2ccco2)c2nc3ccccc3nc12 | 18* | 6.4* | -15 | -19
C=CCN1C(=O)NC(=O)/C(=C/c2cccn2C)C1=O | -3 | -1 | -1 | 10
COP(=O)(OC)C(O)C(Cl)(Cl)Cl (stereo not given) | . | 1 | . | 7
C=CCn1c(O)c(C(CC)=NCCc2ccccc2)c(=O)[nH]c1=O | -3 | 12* | -6 | -13 | GALR2 agon conf=0;BLA act counter=1
CCC(CC)N1CCN(C(=O)Cc2ccccc2)CC1 | -2 | 5 | -7 | 0
